Among all 5,500 compounds or so, about 2,000 (36%) were called active. Not shown: some 18% with an inconclusive outcome. Some of the results follow. Values without a mark were called inactive. Rule as the data show it: active = normalized growth mostly below about 0.91 (no sharp cut-off); inconclusive = no clear call, values can overlap the other calls; inactive = mostly above about 0.92.
Test: chemical genetic growth profiling, strain panel (AID 1159580);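 also: tested at 20 µM; growth read once vehicle control cultures reached saturation at 30 °C; 1 = growth at the plate median or of vehicle wells; lower values mean less growth of the strain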
Conditions: S. cerevisiae deletion strains, growth OD
[1] = locus YDL101C, strain DUN1, active compounds read low
[2] = locus YHR030C, strain SLT2, active compounds read low
[3] = locus YAL013W, strain DEP1, active compounds read low
[4] = locus YBR229C, strain ROT2, active compounds read low
[5] = locus YCL061C, strain MRC1, active compounds read low
[6] = locus YDR150W, strain NUM1, active compounds read low
[7] = locus YEL061C, strain CIN8, active compounds read low
[8] = locus YGR078C, strain PAC10, active compounds read low
[9] = locus YHR087W, strain rtc3, active compounds read low
[10] = locus YJR043C, strain POL32, active compounds read low
[11] = locus YJR075W, strain HOC1, active compounds read low
[12] = locus YLR039C, strain RIC1, active compounds read low
[13] = locus YLR058C, strain SHM2 (second series), active compounds read low
[14] = locus YLR085C, strain ARP6, active compounds read low
[15] = locus YLR262C, strain YPT6, active compounds read low
[16] = locus YML094W, strain GIM5, active compounds read low
[17] = locus YMR219W, strain ESC1, active compounds read low
[18] = locus YMR263W, strain SAP30, active compounds read low
[19] = locus YNL153C, strain GIM3, active compounds read low
[20] = locus YNL298W, strain CLA4 (second series), active compounds read low
[21] = locus YNL322C, strain KRE1, active compounds read low
[22] = locus YNR030W, strain Alg12, active compounds read low
[23] = locus YOL006C, strain TOP1, active compounds read low
[24] = locus YPL055C, strain LGE1, active compounds read low
[25] = locus YPL241C, strain CIN2, active compounds read low
[26] = locus YPR135W, strain CTF4, active compounds read low

Structure (SMILES): O=C(CSc1nnnn1-c1ccccc1)c1ccccc1
- normalized growth (locus YAR019C, strain CDC15, active compounds read low): 0.96
- normalized growth (locus YBL105C, strain PKC1, active compounds read low): 0.958
- normalized growth (locus YBR135W, strain CKS1, active compounds read low): 0.958
- normalized growth (locus YBR136W, strain MEC1, active compounds read low): 0.955
- normalized growth (locus YBR160W, strain CDC28, active compounds read low): 0.957
- normalized growth (locus YDL017W, strain CDC7, active compounds read low): 0.962
- normalized growth (locus YDL028C, strain MPS1, active compounds read low): 0.949
- normalized growth [1]: 0.983
- normalized growth (locus YDL108W, strain KIN28, active compounds read low): 0.947
- normalized growth (locus YDL132W, strain cdc53, active compounds read low): 0.954
- normalized growth (locus YDL214C, strain PRR2, active compounds read low): 0.734
- normalized growth (locus YDR052C, strain DBF4, active compounds read low): 0.966
- normalized growth (locus YDR054C, strain cdc34, active compounds read low): 0.908
- normalized growth (locus YDR226W, strain ADK1, active compounds read low): 0.959
- normalized growth (locus YDR477W, strain SNF1, active compounds read low): 0.663 (active)
- normalized growth (locus YER123W, strain YCK3, active compounds read low): 0.677
- normalized growth (locus YER133W, strain GLC7, active compounds read low): 0.775
- normalized growth (locus YFL009W, strain cdc4, active compounds read low): 0.949
- normalized growth (locus YFL029C, strain CAK1, active compounds read low): 0.949
- normalized growth (locus YFR003C, strain YPI1, active compounds read low): 0.96
- normalized growth (locus YFR019W, strain FAB1, active compounds read low): 0.752 (active)
- normalized growth (locus YFR028C, strain CDC14, active compounds read low): 0.959
- normalized growth (locus YGR040W, strain KSS1, active compounds read low): 0.655 (active)
- normalized growth (locus YGR052W, strain FMP48, active compounds read low): 0.587 (active)
- normalized growth (locus YGR092W, strain DBF2, active compounds read low): 0.431 (active)
- normalized growth [2]: 0.397 (active)
- normalized growth (locus YHR079C, strain IRE1, active compounds read low): 0.437 (active)
- normalized growth (locus YHR082C, strain KSP1, active compounds read low): 0.698
- normalized growth (locus YHR205W, strain SCH9, active compounds read low): 0.661
- normalized growth (locus YIL147C, strain SLN1, active compounds read low): 0.948
- normalized growth (locus YJL095W, strain BCK1, active compounds read low): 0.415 (active)
- normalized growth (locus YJL128C, strain PBS2, active compounds read low): 0.948
- normalized growth (locus YJL157C, strain FAR1, active compounds read low): 0.664 (active)
- normalized growth (locus YJR016C, strain ILV3, active compounds read low): 0.965
- normalized growth (locus YJR066W, strain TOR1 (second series), active compounds read low): 0.182 (active)
- normalized growth (locus YJR066W, strain TOR1, active compounds read low): 0.486
- normalized growth (locus YKL048C, strain ELM1, active compounds read low): 0.799 (active)
- normalized growth (locus YKL067W, strain YNK1, active compounds read low): 0.662 (active)
- normalized growth (locus YKL101W, strain HSL1, active compounds read low): 0.641 (active)
- normalized growth (locus YKL193C, strain SDS22, active compounds read low): 0.952
- normalized growth (locus YKL203C, strain TOR2, active compounds read low): 0.573 (active)
- normalized growth (locus YLR113W, strain HOG1, active compounds read low): 0.618 (active)
- normalized growth (locus YLR133W, strain CKI1, active compounds read low): 0.6 (active)
- normalized growth (locus YLR403W, strain SFP1, active compounds read low): 0.663
- normalized growth (locus YML070W, strain DAK1, active compounds read low): 0.608 (active)
- normalized growth (locus YMR001C, strain CDC5, active compounds read low): 0.95
- normalized growth (locus YMR205C, strain PFK2 (second series), active compounds read low): 0.696 (active)
- normalized growth (locus YMR277W, strain FCP1, active compounds read low): 0.946
- normalized growth (locus YNL006W, strain LST8, active compounds read low): 0.951
- normalized growth (locus YNL020C, strain ARK1, active compounds read low): 0.61 (active)
- normalized growth (locus YNL161W, strain CBK1, active compounds read low): 0.965
- normalized growth (locus YNL183C, strain NPR1, active compounds read low): 0.505 (active)
- normalized growth (locus YNL207W, strain RIO2, active compounds read low): 0.93
- normalized growth (locus YNL222W, strain SSU72, active compounds read low): 0.968
- normalized growth (locus YNL307C, strain MCK1 (second series), active compounds read low): 0.259 (active)
- normalized growth (locus YOL078W, strain AVO1, active compounds read low): 0.941
- normalized growth (locus YOL136C, strain PFK27, active compounds read low): 0.529 (active)
- normalized growth (locus YOR061W, strain CKA2, active compounds read low): 0.708
- normalized growth (locus YOR119C, strain RIO1, active compounds read low): 0.61 (active)
- normalized growth (locus YOR231W, strain MKK1, active compounds read low): 0.448 (active)
- normalized growth (locus YOR329C, strain SCD5, active compounds read low): 0.959
- normalized growth (locus YPL031C, strain PHO85, active compounds read low): 0.571 (active)
- normalized growth (locus YPL153C, strain RAD53, active compounds read low): 0.538 (active)
- normalized growth (locus YPL204W, strain HRR25, active compounds read low): 0.524 (active)
- normalized growth (locus YPL209C, strain IPL1, active compounds read low): 0.964
- normalized growth (locus YPL256C, strain CLN2, active compounds read low): 0.758 (active)
- normalized growth (locus YPR025C, strain CCL1, active compounds read low): 0.961
- normalized growth (locus YPR106W, strain ISR1, active compounds read low): 0.972
- normalized growth (locus YPR111W, strain DBF20, active compounds read low): 0.964
- normalized growth (strain NNK1, active compounds read low): 0.973
- normalized growth (strain TSCII, active compounds read low): 0.948

Structure (SMILES): CSc1nnnn1-c1c(C)cccc1C
- normalized growth [3]: 0.998
- normalized growth [4]: 0.973
- normalized growth [5]: 0.996
- normalized growth [1]: 1.02
- normalized growth [6]: 1.02
- normalized growth [7]: 0.972
- normalized growth [8]: 0.982
- normalized growth (locus YGR229C, strain SMI1, active compounds read low): 0.966
- normalized growth [2]: 0.96
- normalized growth [9]: 0.988
- normalized growth (locus YJL187C, strain SWE1, active compounds read low): 0.979
- normalized growth [10]: 0.982
- normalized growth [11]: 0.998
- normalized growth (locus YKL190W, strain CNB1, active compounds read low): 0.962
- normalized growth [12]: 0.969
- normalized growth [13]: 0.972
- normalized growth [14]: 0.999
- normalized growth [15]: 0.936
- normalized growth [16]: 1.08
- normalized growth [17]: 0.983
- normalized growth [18]: 1
- normalized growth [19]: 0.998
- normalized growth [20]: 0.984
- normalized growth [21]: 0.984
- normalized growth [22]: 1
- normalized growth [23]: 0.944
- normalized growth [24]: 1.01
- normalized growth [25]: 0.936
- normalized growth [26]: 1.01

Structure (SMILES): O=C(CSc1nnnn1-c1ccccc1)NC1Cc2ccccc2C1
- normalized growth [3]: 1.02
- normalized growth [4]: 0.998
- normalized growth [5]: 1.02
- normalized growth [1]: 1
- normalized growth (locus YDL134C, strain PPH21, active compounds read low): 1
- normalized growth [6]: 0.988
- normalized growth [7]: 0.988
- normalized growth [8]: 1.02
- normalized growth [2]: 1.02
- normalized growth [9]: 0.99
- normalized growth [10]: 1.04
- normalized growth [11]: 1.01
- normalized growth [12]: 1.07
- normalized growth [13]: 0.996
- normalized growth [14]: 0.991
- normalized growth [15]: 1.07
- normalized growth [16]: 0.999
- normalized growth [17]: 0.996
- normalized growth [18]: 1
- normalized growth (locus YMR307W, strain GAS1, active compounds read low): 1.06
- normalized growth (locus YNL128W, strain TEP1, active compounds read low): 1
- normalized growth [19]: 1.03
- normalized growth [20]: 1.01
- normalized growth [21]: 0.999
- normalized growth [22]: 0.995
- normalized growth [23]: 0.944
- normalized growth [24]: 0.879
- normalized growth [25]: 0.985
- normalized growth [26]: 1.01
